From ChEMBL document CHEMBL1961873, “Compounds: GSK PKIS; Assays: Nanosyn kinase panel” (2012)

How the values were obtained:
[1] = target: MAP/microtubule affinity-regulating kinase 3 (Homo sapiens) (UniProt P27448); details: at 1 µM;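 also: reported values are averaged percent inhibition of MARK3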
[2] = target: T1, MAP/microtubule affinity-regulating kinase 4 (Homo sapiens) (UniProt Q96L34); details: at 0.1 µM
T1 sequence (whole entry): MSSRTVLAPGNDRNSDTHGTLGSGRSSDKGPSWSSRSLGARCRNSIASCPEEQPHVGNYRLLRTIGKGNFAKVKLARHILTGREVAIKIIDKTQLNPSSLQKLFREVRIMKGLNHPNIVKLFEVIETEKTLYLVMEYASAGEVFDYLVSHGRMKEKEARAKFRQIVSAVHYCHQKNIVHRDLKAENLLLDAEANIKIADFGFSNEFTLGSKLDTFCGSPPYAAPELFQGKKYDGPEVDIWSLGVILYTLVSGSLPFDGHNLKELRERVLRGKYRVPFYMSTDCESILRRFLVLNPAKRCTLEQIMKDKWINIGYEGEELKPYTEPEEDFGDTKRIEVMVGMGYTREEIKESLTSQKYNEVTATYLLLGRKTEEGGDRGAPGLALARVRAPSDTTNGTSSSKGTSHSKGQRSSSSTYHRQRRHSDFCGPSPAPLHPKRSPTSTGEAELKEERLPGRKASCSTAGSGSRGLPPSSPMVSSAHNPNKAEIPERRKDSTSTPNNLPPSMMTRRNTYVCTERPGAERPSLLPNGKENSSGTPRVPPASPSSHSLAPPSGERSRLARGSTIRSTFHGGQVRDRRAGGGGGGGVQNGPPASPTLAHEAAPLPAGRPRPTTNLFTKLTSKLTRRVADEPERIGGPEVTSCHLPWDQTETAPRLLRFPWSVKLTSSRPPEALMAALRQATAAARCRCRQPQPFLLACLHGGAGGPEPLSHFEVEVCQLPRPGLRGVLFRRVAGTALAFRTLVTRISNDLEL

[3] = target: T1, MAP/microtubule affinity-regulating kinase 4 (Homo sapiens); details: at 1 µM
[4] = target: Maternal embryonic leucine zipper kinase (Homo sapiens) (UniProt Q14680); details: at 0.1 µM
[5] = target: Maternal embryonic leucine zipper kinase (Homo sapiens) (UniProt Q14680); details: at 1 µM
[6] = target: MAP kinase-interacting serine/threonine-protein kinase 1 (Homo sapiens) (UniProt Q9BUB5); details: at 0.1 µM
[7] = target: MAP kinase-interacting serine/threonine-protein kinase 1 (Homo sapiens) (UniProt Q9BUB5); details: at 1 µM
[8] = target: MAP kinase-interacting serine/threonine-protein kinase 2 (Homo sapiens) (UniProt Q9HBH9); details: at 0.1 µM
[9] = target: MAP kinase-interacting serine/threonine-protein kinase 2 (Homo sapiens) (UniProt Q9HBH9); details: at 1 µM
[10] = target: Serine/threonine-protein kinase MARK2 (Homo sapiens) (UniProt Q7KZI7); details: at 0.1 µM;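 also: mean percent inhibition of PAR-1Balpha kinase activity, reported from the GSK PKIS screen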
Sequence of Serine/threonine-protein kinase MARK2 (Homo sapiens) (Q7KZI7 whole entry): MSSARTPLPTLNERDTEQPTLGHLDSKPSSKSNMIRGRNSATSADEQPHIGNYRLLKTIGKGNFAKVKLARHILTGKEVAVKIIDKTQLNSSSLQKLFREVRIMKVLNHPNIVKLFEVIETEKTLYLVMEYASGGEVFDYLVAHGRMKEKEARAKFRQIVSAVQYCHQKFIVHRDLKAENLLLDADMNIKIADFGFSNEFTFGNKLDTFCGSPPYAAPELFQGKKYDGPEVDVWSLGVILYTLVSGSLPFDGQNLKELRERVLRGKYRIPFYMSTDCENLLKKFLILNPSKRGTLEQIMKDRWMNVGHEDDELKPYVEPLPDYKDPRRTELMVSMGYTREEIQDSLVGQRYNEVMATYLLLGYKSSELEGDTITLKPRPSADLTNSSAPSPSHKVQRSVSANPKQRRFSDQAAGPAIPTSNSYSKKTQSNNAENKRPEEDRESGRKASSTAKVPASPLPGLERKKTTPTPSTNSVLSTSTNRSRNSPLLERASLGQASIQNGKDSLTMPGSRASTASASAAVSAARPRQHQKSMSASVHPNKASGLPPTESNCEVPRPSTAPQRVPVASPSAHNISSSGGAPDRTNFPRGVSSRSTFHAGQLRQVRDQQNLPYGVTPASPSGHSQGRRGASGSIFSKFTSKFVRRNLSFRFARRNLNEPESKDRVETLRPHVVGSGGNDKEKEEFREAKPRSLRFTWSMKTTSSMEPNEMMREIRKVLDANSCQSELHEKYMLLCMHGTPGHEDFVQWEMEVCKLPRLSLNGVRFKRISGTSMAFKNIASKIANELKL

Sequence of Maternal embryonic leucine zipper kinase (Homo sapiens) (Q14680 whole entry, looked up): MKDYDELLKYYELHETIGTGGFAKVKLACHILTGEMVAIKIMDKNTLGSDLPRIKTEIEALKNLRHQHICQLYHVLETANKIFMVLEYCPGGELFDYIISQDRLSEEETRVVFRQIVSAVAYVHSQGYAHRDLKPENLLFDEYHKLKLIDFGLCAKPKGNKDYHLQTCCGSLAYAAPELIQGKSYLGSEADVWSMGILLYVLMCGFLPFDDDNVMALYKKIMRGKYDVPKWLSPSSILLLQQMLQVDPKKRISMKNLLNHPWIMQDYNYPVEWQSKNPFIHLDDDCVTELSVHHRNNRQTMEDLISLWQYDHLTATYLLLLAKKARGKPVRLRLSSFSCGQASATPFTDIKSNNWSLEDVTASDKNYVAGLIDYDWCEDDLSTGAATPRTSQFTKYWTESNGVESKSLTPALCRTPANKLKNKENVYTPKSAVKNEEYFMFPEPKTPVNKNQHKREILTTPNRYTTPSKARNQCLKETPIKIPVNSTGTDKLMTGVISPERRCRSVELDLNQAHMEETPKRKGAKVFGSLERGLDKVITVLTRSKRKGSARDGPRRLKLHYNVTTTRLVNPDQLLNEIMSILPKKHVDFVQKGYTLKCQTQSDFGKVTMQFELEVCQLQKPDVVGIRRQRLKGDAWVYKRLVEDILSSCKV
Sequence of MAP kinase-interacting serine/threonine-protein kinase 1 (Homo sapiens) (Q9BUB5 whole entry, looked up): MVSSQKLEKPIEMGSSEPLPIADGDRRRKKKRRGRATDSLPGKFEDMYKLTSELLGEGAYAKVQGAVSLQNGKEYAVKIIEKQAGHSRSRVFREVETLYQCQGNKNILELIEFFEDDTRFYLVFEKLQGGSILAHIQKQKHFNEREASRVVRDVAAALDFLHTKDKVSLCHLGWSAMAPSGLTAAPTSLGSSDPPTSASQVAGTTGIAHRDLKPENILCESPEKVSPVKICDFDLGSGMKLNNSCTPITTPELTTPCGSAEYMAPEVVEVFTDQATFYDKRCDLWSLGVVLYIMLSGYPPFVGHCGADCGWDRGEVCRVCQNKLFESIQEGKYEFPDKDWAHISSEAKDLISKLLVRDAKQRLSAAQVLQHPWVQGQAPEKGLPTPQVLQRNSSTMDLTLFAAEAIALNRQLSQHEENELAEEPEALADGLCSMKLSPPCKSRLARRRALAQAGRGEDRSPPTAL
Sequence of MAP kinase-interacting serine/threonine-protein kinase 2 (Homo sapiens) (Q9HBH9 whole entry, looked up): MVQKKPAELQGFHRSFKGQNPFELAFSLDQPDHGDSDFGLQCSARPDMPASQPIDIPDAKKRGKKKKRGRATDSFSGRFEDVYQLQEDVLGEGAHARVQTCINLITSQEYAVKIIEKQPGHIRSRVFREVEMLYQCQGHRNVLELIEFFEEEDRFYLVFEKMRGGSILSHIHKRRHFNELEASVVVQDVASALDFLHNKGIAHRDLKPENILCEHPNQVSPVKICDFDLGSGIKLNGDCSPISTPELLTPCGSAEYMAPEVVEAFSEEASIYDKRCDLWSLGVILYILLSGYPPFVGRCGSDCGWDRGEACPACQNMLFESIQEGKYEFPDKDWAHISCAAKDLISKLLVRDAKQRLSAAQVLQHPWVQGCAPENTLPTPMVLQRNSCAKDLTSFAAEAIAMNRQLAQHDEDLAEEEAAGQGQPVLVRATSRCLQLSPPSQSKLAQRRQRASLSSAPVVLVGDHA
Sequence of MAP/microtubule affinity-regulating kinase 3 (Homo sapiens) (P27448 whole entry, looked up): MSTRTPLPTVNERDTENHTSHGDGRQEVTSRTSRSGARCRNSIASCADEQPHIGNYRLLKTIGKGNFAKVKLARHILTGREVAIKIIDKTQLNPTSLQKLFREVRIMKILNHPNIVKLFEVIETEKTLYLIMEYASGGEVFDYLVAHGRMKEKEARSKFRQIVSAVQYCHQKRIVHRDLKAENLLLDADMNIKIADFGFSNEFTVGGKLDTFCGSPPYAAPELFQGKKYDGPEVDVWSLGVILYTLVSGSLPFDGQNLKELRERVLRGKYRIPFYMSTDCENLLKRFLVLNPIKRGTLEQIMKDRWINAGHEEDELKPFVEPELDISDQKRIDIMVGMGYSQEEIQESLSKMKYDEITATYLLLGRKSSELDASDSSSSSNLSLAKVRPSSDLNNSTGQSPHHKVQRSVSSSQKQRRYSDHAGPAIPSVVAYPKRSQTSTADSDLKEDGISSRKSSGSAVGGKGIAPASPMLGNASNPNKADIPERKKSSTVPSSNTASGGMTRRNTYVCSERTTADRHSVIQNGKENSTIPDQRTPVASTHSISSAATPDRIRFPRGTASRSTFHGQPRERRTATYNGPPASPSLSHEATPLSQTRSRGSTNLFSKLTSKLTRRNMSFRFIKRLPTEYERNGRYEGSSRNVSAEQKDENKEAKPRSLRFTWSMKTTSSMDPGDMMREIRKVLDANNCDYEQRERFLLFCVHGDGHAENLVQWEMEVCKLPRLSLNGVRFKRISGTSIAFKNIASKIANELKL

| Structure (SMILES) | inhibition [1] [%] | inhibition [2] [%] | inhibition [3] [%] | inhibition [4] [%] | inhibition [5] [%] | inhibition [6] [%] | inhibition [7] [%] | inhibition [8] [%] | inhibition [9] [%] | inhibition [10] [%] |
| --- | --- | --- | --- | --- | --- | --- | --- | --- | --- | --- |
| COc1cc2ncn(-c3cc(O[C@@H](C)c4ccccc4Cl)c(C(N)=O)s3)c2cc1OC | 8.06 | 2.88 | 7.69 | 4.41 | 9.71 | 1.25 | 2.74 | -0.9 | 7.84 | 1.49 |
| COC(=O)Nc1nc2cc(Oc3cccc(NC(=O)Nc4cc(C(F)(F)F)ccc4F)c3)ccc2[nH]1 | 1.94 | 1.07 | 2.15 | -0.49 | 1.36 | 1.02 | 1.01 | 3.02 | -0.05 | 0.89 |
| CNC(=O)c1cncc(/C=C/c2c(Cl)cccc2Cl)c1 | 3.1 | 1.49 | 3.08 | 6.04 | 14.7 | 1.63 | 6.73 | 3.42 | 16.3 | 1 |
| NC(=O)c1ccc(-c2nc(-c3ccccn3)c(-c3ccc4c(c3)OCO4)[nH]2)cc1 | 11 | 1.03 | 0.93 | 2.76 | 2.1 | 1.26 | 5.1 | 1.27 | 3.13 | -0.01 |
| CS(=O)(=O)CCNCc1ccc(-c2ccc3ncnc(Nc4ccc(OCc5ccccc5)c(Cl)c4)c3c2)o1 | 1.81 | 0.94 | 1.91 | 2.31 | 3.16 | 2.34 | 6.26 | 1.96 | 9.71 | 0.91 |
| CCn1c(-c2nonc2N)nc2cncc(C(=O)N3CCNCC3)c21 | 7.99 | 2.3 | 1.48 | 6.1 | 9.51 | 2.42 | 2.99 | 1.78 | 0.78 | 2.18 |
| CC1=C(C(=O)Nc2ccc3[nH]ncc3c2)C(c2ccc(Cl)c(Cl)c2)CC(=O)N1 (stereo not drawn) | 9.26 | -0.78 | 3.04 | -0.28 | 5.33 | 2.25 | 5.99 | 0.25 | 1.48 | -0.78 |
| N#Cc1c(NC(=O)c2cccc3ccccc23)sc2c1CCCC2 | 0.94 | 2.49 | 1.96 | 4.2 | 7.39 | 1.49 | 4.73 | 1.09 | 1.55 | 0.64 |
| NS(=O)(=O)c1ccc(N/N=C2\C(=O)Nc3ccc(C(=O)NCCc4c[nH]cn4)cc32)cc1 | 49.1 | 11.8 | 56.3 | 82 | 98 | 2.81 | 4.11 | 1.48 | 4.85 | 7.88 |
| COC(=O)Nc1nc2cc(Oc3ccc(NC(=O)Nc4cccc(C(=O)O)c4)cc3)ccc2[nH]1 | 3.98 | -0.3 | 1.97 | -0.21 | 0.37 | -0.48 | 8.3 | 0.28 | 3.85 | -2.31 |
| COc1cc2ncn(-c3cc(O[C@H](C)c4ccccc4Cl)c(C(N)=O)s3)c2cc1OC | 37.2 | 4.58 | 32 | 4.94 | 23.7 | 3.54 | 11.9 | 3.53 | 11.8 | 2.26 |
| CC(=O)Nc1cccc(C#Cc2cncnc2Nc2ccc(OCc3cccc(F)c3)c(Cl)c2)n1 | 3.05 | 0.52 | 0.84 | -2.29 | -2.61 | 0.9 | 18.7 | 3.48 | 14.3 | 1.78 |
| O=C(Nc1n[nH]c2nc(-c3ccco3)c(Br)cc12)C1CC1 | -5.02 | 1.46 | 2.43 | 2.96 | 7.3 | 3.3 | 13.9 | 1.26 | 1.34 | -0.08 |
| CCn1c(-c2nonc2N)nc2c(C#CC(C)(C)O)nc(CN3CCCC3)cc21 | 15.4 | 3.5 | 7.13 | 1.68 | 5.55 | -0.28 | 0.88 | -0.06 | 1.84 | 3.94 |
| CCN1CCC(CC(=O)Nc2n[nH]c3nc(-c4cccs4)c(Br)cc23)CC1 | -0.75 | 0.08 | 0.81 | -1.63 | 0.98 | 42 | 76.6 | 2.95 | 28.2 | 0.07 |
| CC(C)=Cc1cccc2c1/C(=N/Nc1ccc(S(N)(=O)=O)cc1)C(=O)N2 | 20.6 | 1.89 | 20 | 0.98 | 25.6 | 0.23 | 7.18 | 1.9 | 4.65 | 1.87 |
| O=C1NC(=O)C(c2cccc(Cl)c2)=C1Nc1ccc(O)c(Cl)c1 | 18.6 | 2.36 | 17.3 | 0.77 | 6.85 | 0.35 | 7.25 | 0.54 | 1.96 | 0.55 |

| Structure (SMILES) | inhibition [1] [%] | inhibition [2] [%] | inhibition [3] [%] | inhibition [4] [%] | inhibition [5] [%] | inhibition [6] [%] | inhibition [7] [%] | inhibition [8] [%] | inhibition [9] [%] | inhibition [10] [%] |
| --- | --- | --- | --- | --- | --- | --- | --- | --- | --- | --- |
| CC1=C(C(=O)Nc2ccc3[nH]ncc3c2)C(c2ccc3ccccc3c2)CC(=O)N1 (stereo not drawn) | 4.13 | 0.19 | 1.73 | 3.7 | 6.22 | 3.03 | 5.77 | 1.21 | 3.81 | -0.71 |
| Cc1cc(O)cc(C)c1/C=C/c1cncc(-c2nn[nH]n2)c1 | 5.96 | 2.37 | 3.69 | 4.83 | 8.68 | 20.6 | 65.3 | 22.6 | 63.8 | 0.37 |
| COc1ccc2cc(-c3c(-c4ccncc4)nc(-c4ccc([S+](C)[O-])cc4)n3C)ccc2c1 (stereo not drawn) | 0.76 | 1.4 | 1.07 | 2.76 | 6.5 | 2.19 | 3.02 | 0.53 | 0.5 | 0.3 |
| Cc1nnc(-c2ccc(C)c(-c3ccc(C(=O)Nc4cccc(C#N)c4)cc3)c2)o1 | 4.82 | 0.41 | 1.13 | -0.46 | 6.64 | 1.54 | 4.88 | 0.9 | 3.32 | -1.11 |
| Cc1ccc(NC(=O)c2ccnc(N3CCCC3)c2)cc1-c1ccc(C(=O)NCC2CC2)cc1 | 0.65 | 4.16 | 5.97 | 4.85 | 7.99 | 1.78 | 6.57 | -0.01 | 1.11 | 0.13 |
| COc1ccc(-c2nn3ncccc3c2-c2ccnc(Nc3ccc(Cl)c(C(F)(F)F)c3)n2)cc1 | 6.57 | 0.48 | 0.08 | 0.2 | 4.8 | -1.04 | 5.69 | 1.9 | 2.43 | -0.27 |
| Cc1ccc(C(=O)NC2CCCCC2)cc1-c1ccc(C(=O)NCC2CC2)cc1 | 2.82 | 1.51 | 1.5 | 1.92 | 2.41 | 1.78 | 2.58 | 0.32 | -0.44 | 0.34 |
| c1cnn2ncc(-c3ccnc(Nc4ccc5c(c4)OCCO5)n3)c2c1 | 24.8 | 3.11 | 16.4 | 11.6 | 51.6 | 3.95 | 14.5 | 4.36 | 25.9 | 0.05 |
| Nc1ncnc2occ(-c3ccc(NC(=O)Nc4cc(C(F)(F)F)cc(C(F)(F)F)c4)cc3)c12 | 2.35 | 1.32 | 1.47 | 0.21 |  | 3.24 | 12.2 | 0.38 | 7.49 | -1.98 |
| O=C1NC(=O)C(c2ccc(Cl)cc2)=C1Nc1ccc(Cl)c(C(=O)O)c1 | 1.91 | -0.05 | 1.71 | -3.46 | 1.25 | -0.24 | -0.57 | -0.57 | 0.11 | -0.46 |
| CCn1c(-c2nonc2N)nc2cncc(C(=O)N3CC[C@H](N)C3)c21 | 4.57 | 2.19 | 4.51 | 14.8 | 60.6 | 3.74 | 9.55 | 2.07 | 10.8 | 1.6 |
| COc1cc2ncn(-c3cc(OCc4ccccc4Cl)c(C(N)=O)s3)c2cc1OC | 9.99 | 1.66 | 9.04 | 2.05 | 8.87 | 0.61 | 7.42 | 1.58 | 7.9 | 0.69 |
| Nc1ncnc2occ(-c3ccc(NC(=O)Nc4cccc(C(F)(F)F)c4)cc3)c12 | 5.23 | 2.8 | 4.23 | 3.16 |  | 11.2 | 38.7 | 9.53 | 53.9 | 1.27 |
| CCn1c(-c2nonc2N)nc2cnc(Oc3cccc(NC(=O)c4ccc(OCCN5CCOCC5)cc4)c3)cc21 | 8.24 | 1.29 | 4.43 | 10.4 | 50.5 | 3.45 | 13.3 | 3.73 | 21 | 1.17 |
| COc1ccccc1Nc1ncc(-c2ccccc2)o1 | 4.87 | 2.98 | 4.33 | 4.62 | 8.09 | 4.22 | 5.88 | 1.93 | 7.25 | 0.41 |
| CN(C)c1cc2c(Nc3ccc4nc(Cc5ccccc5)[nH]c4c3)ncnc2cn1 | 5 | 2.82 | 3 | 6.98 | 11.4 | 3.69 | 8.7 | 0.92 | 4.05 | 0.6 |
| COc1cc2ncn(-c3cc(OCc4ccccc4C(F)(F)F)c(C(N)=O)s3)c2cc1OC | 21.5 | 5.05 | 18.4 | 5.92 | 10.3 | 2.99 | 7.06 | 2.21 | 7.89 | 2.29 |
